Source: PubChem
TRPM1 prom inh = reduces MITF-dependent TRPM1 promoter luciferase signal; SK-MEL-5 TRPM1 promoter luciferase, 24 h; AID 488899; 0.83% of 330,000 active; inhibition, % at 12.5 µM;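 active means mean inhibition across replicates of 60% or more, whatever share of single replicates reaches that level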
KKLEB tox = reduces viability of KKLEB cystic fibrosis airway cells; activity change (cytotoxicity), % at 5 µM; 0.36% of 360,000 active; KKLEB CF airway cells viability, ATPlite luminescence, overnight; stronger effect = lower value; cells stimulated with P. aeruginosa culture filtrate; AID 602141;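 active means corrected activity change at or below -50% at 5 µM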
LMP1 NFkB inh = reduces LMP1-driven NF-kappaB luciferase signal; inhibition, % at 12.5 µM; LMP1-induced NF-kappaB luciferase reporter cells, luminescence; 0.69% of 350,000 active; in the data active means inhibition above about 41%;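 further: 0% = neutral control wells and 100% = reference inhibitor control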
CF NFkB inh = cystic fibrosis NF-kB activation inhibition. KKLEB NF-kB-GFP reporter, PAF-induced, GFP fluorescence overnight. inhibition, % at 5 µM. 0.86% of 360,000 active;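 active means at least 50% inhibition at 5 µM, scaled per plate between neutral and stimulator controls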;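 further: PAF is a Pseudomonas aeruginosa culture filtrate used as stimulus; plate controls were PAF-stimulated DMSO wells for no effect and unstimulated DMSO wells for full effect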
Peg3 prom inh = inhibitors of Peg3 promoter; HeLa PEG-Prom luciferase reporter, luminescence, overnight; inhibition, % at 20 µM; 1.7% of 360,000 active;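 active means inhibition of at least 50% at 20 µM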
Shn3 inh set2 = inhibitors of Schnurri-3 3'UTR reporter in osteoblasts; Clone20 osteoblast Shn3 3'UTR firefly luciferase, 24 h; 0.52% of 360,000 active; AID 588674; inhibition, % at 12.5 µM;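 active means mean inhibition of at least 75% with every replicate also reaching 75%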;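 further: 0% = median of neutral control wells and 100% = pilot-screen positive control compound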
An asterisk follows results filed as active; ? = inconclusive; . = no result given; ! = a repeat was not active. Sampled rows, rich in hits. Any-hit rate of the full collection: about 2.9%.

SMILES	TRPM1 prom inh	KKLEB tox	LMP1 NFkB inh	CF NFkB inh	Peg3 prom inh	Shn3 inh set2
O=C1NCCOC(=O)[C@@H](Cc2ccc(F)cc2)CC/C=C/C[C@@H]1CC(=O)N(CCO)Cc1ccccc1	-2	0	3	-5	-14	91*
COc1cc(OC)c(CN2CCc3c([nH]c4ccccc34)C2)cc1Br	17	-5	75*	24	21	19
CCCN(CC(=O)Nc1ccccc1C)C(=O)c1cnc(C)cn1	1	-5	-1	0	5	0
O=C(Nc1ccncc1)c1ccc(Cl)c(S(=O)(=O)N2CCc3ccccc32)c1	38	-31	13	26	45	89*
COCC1CCCCN1C(=O)c1cc(COc2ccc3ncccc3c2)on1 (stereo not drawn)	28	3	16	3	-1	89*
CCN1C(=O)C2(SC(NC(C)=O)=NN2C(C)=O)c2cc(C)cc(C)c21 (stereo not drawn)	4	-4	-1	14	19	3
Cc1ccc(OCC(O)CNC2CCCC2)c(C)c1 (stereo not drawn)	-3	-6	-3	-7	-3	-44
Cn1c(C=O)c(C#Cc2ccccc2)c2ccccc21	14	-14	-4	9	24	0
c1cnc2c(c1)ccc1cccnc12	79*!	7	18	-31	31	95*!
CC(=O)Nc1cccc(NC(=O)NC2CC(=O)N(c3ccc4c(c3)OCCO4)C2)c1 (stereo not drawn)	.	-1	1	27	2	-16
O=C(c1cc(COc2ccc3c(c2)CCCC3)on1)N1CCCC1	-113	14	73*	-15	-373	-40
Cc1ccc(S(=O)(=O)CCC(=O)OCC(=O)Nc2cc(S(=O)(=O)N3CCOCC3)ccc2C)cc1	-10	-1	4	12	-4	88*
CS(=O)(=O)c1ncc(Cl)c(C(=O)Nc2ccc3ccccc3c2)n1	104*	-100*	27	89*	106*	96*
C/C=C(\C)C(=O)OC1CC(C)(C)C[C@H]2C3=CC[C@@H]4[C@@]5(C)CCC(O[C@@H]6O[C@@H](C(=O)O)[C@@H](O)C(O[C@@H]7OC[C@H](O)[C@@H](O)[C@@H]7O[C@@H]7OC(CO)C(O)[C@@H](O)[C@@H]7O)C6O[C@@H]6OC(CO)C(O)C(O)C6O)[C@@](C)(CO)[C@@H]5CC[C@]4(C)[C@]3(C)CC(O)[C@@]12CO (stereo partly drawn)	46	0	8	7	60*	9
COc1ccc(-c2cc(C(F)(F)F)c(C#N)c(SCC(=O)Nc3nc(C)co3)n2)cc1	-1	-7	-1	-18	57*	1
CCCc1nc(SCc2cccnc2)c2c(=O)n(C)c(=O)n(C)c2n1	-5	1	2	12	15	14
O=C(N=Nc1c(O)[nH]c2ccc([N+](=O)[O-])cc12)c1ccccc1Cl	-9	-3	3	-38	-43	-27
COC(=O)N1C(=O)[C@](c2ccccc2)(C2CCCCC2)N1C(=O)OC	21	8	0	40	42	-4
CCOC(=O)CCCN(c1[nH]c(C)c(C)c1C#N)S(=O)(=O)c1ccc(C)cc1	.	16	2	5	0	2
COc1ccc(CC2C(=O)NC(C)C(=O)N(C)C3Cc4ccc(cc4)Oc4cc(ccc4O)CC(C(=O)NC(C)C(=O)NC(C)C(=O)N2C)N(C)C3=O)cc1 (stereo not drawn)	98*	-45	82*	88*	97*	95*
CCOc1ccc(CNC(=O)C2CCN(c3nnc(C)c4c(C)n(-c5ccc(C)cc5)nc34)CC2)cc1	95*	-2	-6	-58	101*	61
CCOC(=O)c1ccc(Nc2ncnc3ccc(C)cc23)cc1	5	-3	-4	31	-6	27
O=C(c1cc(-c2cccc(O)c2)on1)N1CCN(C(c2ccccc2)c2ccccc2)CC1	-1	-13	-6	29	82*	44
CC1=NN(C(N)=S)C(=O)C1N=Nc1cccc(C)c1 (stereo not drawn)	-52	0	-10	-12	-167	-53
Cc1ccc(NC(=O)c2ncn(CCCN3CCN(c4ncccn4)CC3)n2)cc1C	2	-7	-5	2	-4	2
SMILES	TRPM1 prom inh	KKLEB tox	LMP1 NFkB inh	CF NFkB inh	Peg3 prom inh	Shn3 inh set2
Cc1sc2ncnc(Sc3nnnn3-c3ccc(Cl)cc3)c2c1C	73*	-57*	5	84*	88*	-23
CC(C)N1CCc2c(sc(NC(=O)c3ccc(S(=O)(=O)N4CCc5ccccc54)cc3)c2C(N)=O)C1	3	-1	-11	-53	98*	18
COc1ccc(/C=N/NC(=O)CCSc2nc3ccccc3s2)cc1OC	-3	-6	5	14	9	5
O=c1[nH]c2cnn(-c3ccccc3)c2c(=O)n1O	4	0	-11	4	-1	11
Cc1ccc(Nc2c(-c3ccccn3)nc3cc(C)ccn23)cc1	64*	-33	?	43	39	95*
N#CCCN(Cc1ccccc1)C(C(=O)NC1CCCCC1)c1ccnc2ccccc12 (stereo not drawn)	.	19	.	-11	3	-16
CCCCCCCN(C(=O)CCl)c1cccc(C)c1	40	-87*	1	78*	6	-30
Oc1c(N=NC(=S)Nc2ccccc2F)c2ccccc2n1Cc1ccccc1F	18	-15	48*	25	9	31
COc1ccccc1C(C[N+](=O)[O-])c1c(N)n(C)c(=O)n(C)c1=O (stereo not drawn)	.	-9	.	48	104*	22
CC(C)C[C@H]1CN([C@@H](Cc2ccc(O)cc2)CN2CCC[C@@H]2CN2C(=S)NC[C@@H]2Cc2ccccc2)C(=S)N1CC1CCCCC1	.	-3	.	3	6	12
OC[C@@H]1CN(CCN2CCOCC2)C[C@H](n2cnc3c(N4CCOCC4)ncnc32)O1	.	-2	.	-6	-11	-5
COc1ccc(OCC(=O)Nc2nccs2)cc1	-1	-7	?	6	-3	6
Cc1ccccc1-c1nc(CN2CCC(C(=O)NCCCN3CCCC(C)C3)CC2)c(C)o1 (stereo not drawn)	94*	-4	-15	8	23	20
C[C@H](CO)N1C[C@H](C)[C@@H](CN(C)C(=O)Nc2ccccc2F)OCc2cnnn2CCCC1=O	.	-13	1	7	-10	-9
Cc1ccccc1N(CC(=O)N1CCN(Cc2ccccc2)CC1)S(C)(=O)=O	.	-5	-3	11	-5	-9
CCCC1O[C@@H]2CC3C4CCC5=CC(=O)C=C[C@]5(C)C4C(OC(C)=O)C[C@]3(C)[C@]2(C(=O)COC(C)=O)O1 (stereo partly drawn)	3	12	5	24	25	18
Cc1cc[n+](-c2[nH]c(=O)sc2/C=N/N=C(\[O-])c2ccncc2)cc1	9	-44	70*	-6	-1	-6
CN(Cc1ccccc1)C(=O)c1cnc(Cc2c[nH]c3ccccc23)c(I)c1	.	-10	.	-3	12	19
CN(CCO)c1cc(Sc2nc3ccccc3s2)c2nonc2c1[N+](=O)[O-]	91*	-4	2	18	104*	87*
C[C@@H]1CN([C@H](C)CO)C(=O)c2cc(Br)cnc2O[C@@H]1CN(C)C(=O)C1CCOCC1	.	6	-3	-10	-3	0
C=CCNc1nc(N)c(C(=C(C#N)C#N)c2ccc(Br)cc2)s1	22	-12	11	7	56*	28
